# In PubChem BioAssay AID1259312 (Keith Lab, Institute of Cancer Science, University of …, 2017):
# Hit rate of the full screen: of about 4,500 compounds, about 200 (4.4%) were called active. The sample holds actives, similar compounds and a random draw of the others, so the mix is not that of the screen.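 Rule for the calls: active = cell survival measured by absorbance rises more than 2.5-fold over infected cells without compound; inactive = the rest.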
# Test: survival after telomere uncapping, modulators, primary screen, cell-based (AID 1259312);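 note: virus expresses mutant telomerase RNA that uncaps telomeres and kills cells; compound added 2 days after infection so exposure lasts 3 days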
# Settings: HCT116 + Ad-hTR-mut, MTT, 5 d; at 10 µM, active compounds read high
row,Structure (SMILES),fold change
1,NCC12CC3CC(CC(C3)C1)C2,-1.38 (inactive)
2,Brc1csc(-c2cc(Br)cs2)c1,-1.44 (inactive)
3,O=C(NCCC1=CCCCC1)C(=O)NCc1ccco1,-1.07 (inactive)
4,CCCc1cc(=O)oc2cc(O)cc(O)c12,1.04 (inactive)
5,C=C(C)n1c(=O)[nH]c2ccccc21,1.29 (inactive)
6,O=S(=O)(NCc1cccnc1)c1cc(Cl)ccc1Cl,3.37 (active)
7,O=[N+]([O-])c1ccc(S(=O)(=O)N2CCOCC2)cc1,2.47 (inactive)
8,CC1(C)CC(NC(=O)C(=O)NC2CC(C)(C)NC(C)(C)C2)CC(C)(C)N1,4.26 (active)
9,Cc1ccc2[nH]c3nc4ccccc4nc3c2c1,-1.34 (inactive)
10,CN1CCC2(CC1)C(C#N)=C(O)NC1=C2C(=O)CC(C)(C)C1,-1.33 (inactive)
11,COCc1[nH]nc2c1C1(CCN(C)CC1)C(C#N)=C(N)O2,-1.21 (inactive)
12,Cc1cc(C(F)(F)F)nn1CC(N)=O,3.13 (active)
13,C=CCn1c(-c2ccc(Cl)cc2Cl)n[nH]c1=S,1.34 (inactive)
14,O=S(=O)(c1ccc(Cl)cc1)N1CCOC1C(Cl)(Cl)Cl (stereo not drawn),-2.17 (inactive)
15,COc1cc2c(cc1OC)C(C(=O)O)CC(=O)N2 (stereo not drawn),-1.06 (inactive)
16,CN(c1ccccc1)c1nc(N)nc(CSc2nnc(-c3ccc(F)cc3)n2C)n1,1.9 (inactive)
17,CN=C1/C(=N/O)C=CC2CCCCC12 (stereo not drawn),inactive
18,Cn1c(COc2ccc(C3CCCCC3)cc2)n[nH]c1=S,2.92 (active)
19,NC(=O)c1c(NC(=O)CN2CCCCC2)sc2c1CCCC2,-1.75 (inactive)
20,CCOC(=O)CC[C@@H](C)[C@H]1CC[C@H]2[C@@H]3[C@H](O)C[C@@H]4C[C@H](O)CC[C@]4(C)[C@H]3C[C@H](O)[C@]12C,-1.19 (inactive)
21,CCCCc1ccc(-c2c(C#N)c(N)nc3c2CCCCCC3)s1,-4.8 (inactive)
22,O=S(=O)(c1ccc(NC(=S)Nc2ccccc2)cc1)N1CCCCC1,-2.08 (inactive)

row,Structure (SMILES),fold change
1,CC(=O)OCC1OC(n2ccc(=O)[nH]c2=O)C(OC(C)=O)C1OC(C)=O (stereo not drawn),-1.3 (inactive)
2,O=C1CCCN1c1ccc(NS(=O)(=O)N2CCCCC2)cc1,-1.3 (inactive)
3,O=c1[nH]c2cc(NCCCO)c([N+](=O)[O-])cc2[nH]1,-1.46 (inactive)
4,CC(=O)C(C(C)=O)=C1OC(=O)c2ccccc21,1.3 (inactive)
5,CS(=O)(=O)NCCNC(=O)c1nonc1N,-1.3 (inactive)
6,COc1ccc(S(=O)(=O)Nc2cc(Cl)c(Cl)cc2Cl)cc1,3.11 (active)
7,N#CC1Cc2cc([N+](=O)[O-])ccc2-c2cc(Cl)cc(Cl)c21 (stereo not drawn),-3.59 (inactive)
8,O=C(O)C1CCS(=O)(=O)C1 (stereo not drawn),2.36 (inactive)
9,ON=C1C2CC3CC(C2)CC1C3,-1.41 (inactive)
10,O=c1[nH]c(O)c(C=Nc2cc(Cl)ccc2O)c(=O)[nH]1,inactive
11,C[C@H](CCC(=O)O)[C@H]1CC[C@H]2[C@@H]3[C@H](O)C[C@@H]4C[C@H](O)CC[C@]4(C)[C@H]3C[C@H](O)[C@]12C,-1.01 (inactive)
12,COc1cc(C2C(C(=O)OC3CCCCC3)=C(C)NC3=C2C(=O)CC(C)(C)C3)cc(OC)c1OC (stereo not drawn),-1.82 (inactive)
13,CC1(C)[C@H]2CCC1(CS(=O)(=O)N(C1CCCCC1)C1CCCCC1)C(O)C2 (stereo partly drawn),-1.17 (inactive)
14,O=[N+]([O-])c1ccccc1NC1CCCCC1,1.67 (inactive)
15,CC(=O)OC[C@H]1O[C@@H](n2ncc(=O)[nH]c2=O)[C@H](OC(C)=O)[C@@H]1OC(C)=O,-1.81 (inactive)
16,O=[N+]([O-])c1ccc(Cl)c(N2CCCC2)c1,2.03 (inactive)
17,Oc1c(Br)cc(Br)cc1C=Nc1ccc(Cl)cc1Cl,active
18,NC(=O)c1c(NC(=O)CCC(=O)O)sc2c1CCCC2,-1.38 (inactive)
19,O=C(O)Cn1c(O)c(/C=C2/C=c3ccccc3=NC2=O)sc1=S,inactive
20,COc1ccc(C=Nc2nonc2N)cc1,-2.59 (inactive)
21,CCN(C(=O)c1sc(NC(=O)CCl)c(C#N)c1C)C1CCCCC1,-1.18 (inactive)
22,c1ccc(-c2nc(SCc3ccon3)[nH]c2-c2ccccc2)cc1,-1.7 (inactive)

row,Structure (SMILES),fold change
1,Cc1cc(C)nc(/N=C(/N)Nc2ccc(C)c([N+](=O)[O-])c2)n1,-1.56 (inactive)
2,CC1=C(C2=C(C)C(C(C)C)C3=C(C(=O)C(O)C3O)C2O)C(O)C2=C(C(O)C(O)C2=O)C1C(C)C (stereo not drawn),-1.99 (inactive)
3,Oc1ccc2ccccc2c1/C=N/c1ccccn1,active
4,O=S(=O)(c1ccc(Br)cc1)N1CCCCCC1,1.7 (inactive)
5,CC1Oc2ccc(S(=O)(=O)NCC3CCCO3)cc2NC1=O (stereo not drawn),-1.21 (inactive)
6,COC(=O)CCC(C)C1CCC2C3C(C[C@H](O)C12C)C1(C)CC[C@@H](O)CC1C[C@H]3O (stereo partly drawn),4.26 (active)
7,Cn1c(-c2ccccc2)c(NC(=O)c2ccccc2Cl)c(=O)n1C,-1.22 (inactive)
8,N=C1SCC(=O)N1c1nccs1,1.78 (inactive)
9,N#CC1=C(N)C(C#N)=c2s/c(=C/c3c(F)cccc3Cl)c(=O)n2C1c1c(F)cccc1Cl (stereo not drawn),2.98 (active)
10,Clc1ccc(N=Cc2ccccc2Cl)nc1,1.71 (inactive)
11,Fc1ccc(CSc2nnc(SCc3ccccc3F)s2)cc1,-1.07 (inactive)
12,CC(=O)Nc1ccc2nc(SCC(=O)Nc3nccs3)sc2c1,-1.04 (inactive)
13,Oc1ccc2ccccc2c1N=Nc1ccccc1,inactive
14,O=C1CCCN1c1ccc([N+](=O)[O-])cc1,4.37 (active)
15,CN1C(=O)C2(C(C#N)=C(N)Oc3c2c(=O)n(C)c(=O)n3C)c2ccccc21 (stereo not drawn),-1.14 (inactive)
16,N=C(N)SCc1ccc(Cl)cc1,2.73 (active)
17,O=[N+]([O-])c1cc(Br)cc(C=Nc2cc(Cl)cc(Cl)c2)c1O,inactive
18,O=c1ccn([C@H]2CCC(CO)O2)c(=O)[nH]1 (stereo partly drawn),-1.46 (inactive)
19,Oc1ccc(Br)c(C=Nc2ccc(-c3ccc(N=Cc4cc(Br)ccc4O)cc3)cc2)c1,active
20,Oc1ccc2ccccc2c1/C=N/c1nccs1,active
21,O=[N+]([O-])c1ccc(S(=O)(=O)Nc2nc3ccccc3s2)cc1,1.84 (inactive)
22,COc1ccc2[nH]c(=O)c(=O)[nH]c2c1,1.16 (inactive)

row,Structure (SMILES),fold change
1,O=c1[nH]c2ccc(F)cc2c(=O)c2ccccc12,1.22 (inactive)
2,CC1(C)C=Cc2c(c3ccccc3[nH]c2=O)O1,-1.4 (inactive)
3,Cc1cc(/C=c2\sc3nc4ccccc4n3c2=O)c(C)n1C1CCCC1,-1.02 (inactive)
4,OC[C@H]1O[C@@H](O[C@@H]2[C@@H](CO)O[C@](O)(CO)[C@H]2O)[C@H](O)[C@@H](O)[C@H]1O,1.55 (inactive)
5,CN(C)c1ccc(/C=C2\C(=O)ON=C2c2cccc(I)c2)cc1,-1.18 (inactive)
6,Nc1n[nH]c(-c2cccnc2)n1,2.61 (active)
7,Cc1cc(-c2ccco2)c(C#N)c(SCC(=O)C(F)(F)F)n1,1.03 (inactive)
8,O=[N+]([O-])c1ccc(N2CCN(S(=O)(=O)c3ccc4ccccc4c3)CC2)c2ncccc12,-1.06 (inactive)
9,c1ccc(-c2csc(N3CCN(C(c4ccccc4)c4ccccc4)CC3)n2)cc1,1.15 (inactive)
10,O=S(=O)(Nc1ccc(S(=O)(=O)Nc2ccccc2Cl)cc1)c1ccc2c(c1)OCCO2,-1.07 (inactive)
11,O=[N+]([O-])c1ccc(O)c(C=Nc2ccc(I)cc2)c1,inactive
12,Oc1ccc2ccccc2c1Sc1c(O)ccc2ccccc12,-2.97 (inactive)
13,CCOC(=O)/C(C#N)=C/Nc1ccsn1,2.1 (inactive)
14,NNc1cc(Cl)ccc1[N+](=O)[O-],3.68 (active)
15,CCOC(=O)C1=C(C)NC2=C(C(=O)CC(C)(C)C2)C1c1ccc(C)s1 (stereo not drawn),-1.32 (inactive)
16,O=C(CCl)N1CCc2ccccc21,3.82 (active)
17,COc1ccc(C2Oc3ccccc3C3CC(c4ccccc4)=NN32)cc1 (stereo not drawn),-1.84 (inactive)
18,O=[N+]([O-])c1c(Sc2nnnn2C2CCCCC2)ncnc1Sc1nnnn1C1CCCCC1,1.21 (inactive)
19,CCCCCCCCCCCCCCC(CC(=O)O)C(=O)O (stereo not drawn),2.88 (active)
20,CC(=O)OC1CCC2(C)C(=CCC3C2CCC2(C)C(C(C)O)CCC32)C1 (stereo not drawn),3.23 (active)
21,COc1ccc(N=Nc2c(N)n[nH]c2N)cc1,active
22,CCCOC(=O)C1=C(C)NC2=C(C(=O)CC(C)(C)C2)C1c1ccc(C)o1 (stereo not drawn),-1.43 (inactive)

row,Structure (SMILES),fold change
1,Oc1c(Br)cc(Br)cc1C=Nc1ccc(F)cc1,inactive
2,Cc1csc(NC(=O)c2ccnn2C)n1,1.09 (inactive)
3,OC1CCC2Cc3ccccc3N=C12 (stereo not drawn),-1.24 (inactive)
4,O=C1CCCC2=C1C(c1ccco1)C1=C(N2)c2ccccc2C1=O (stereo not drawn),-5.38 (inactive)
5,Oc1ccc(Br)cc1/C=N/c1nccs1,inactive
6,COc1ccc(-c2nc3sc(-c4ccc(OC)c(OC)c4)nc3s2)cc1OC,-4.78 (inactive)
7,O=C(c1ccc2[nH]c(=O)oc2c1)c1ccc2[nH]c(=O)oc2c1,1.41 (inactive)
8,COC(=O)C1=C(N)C(C(=O)OC)=c2s/c(=C/c3cccnc3)c(=O)n2C1c1cccnc1 (stereo not drawn),1.8 (inactive)
9,Cc1cc(=O)[nH]c(SCc2ccon2)n1,inactive
10,Oc1c(Br)cc(Br)cc1C=Nc1cc(Cl)ccc1Cl,inactive
11,O=[N+]([O-])c1ccc(SCCO)c2ncccc12,1.52 (inactive)
12,Cc1cccc(NS(=O)(=O)c2cc(Cl)ccc2Cl)n1,1.41 (inactive)
13,CCSCCOC(=O)C1=C(C)NC2=C(C(=O)CCC2)C1c1ccsc1 (stereo not drawn),-1.16 (inactive)
14,CS(=O)(=O)Nc1ccc(Cl)cc1Cl,-1.31 (inactive)
15,Clc1ccc(CSc2nnc(-c3ccccc3Cl)o2)c(Cl)c1,3.91 (active)
16,CC(C)(C)c1ccc(-c2nnc(-c3ccc(Cl)cc3Cl)o2)cc1,-1.32 (inactive)
17,Cc1cc(C)nc(SCCC(=O)O)n1,-2.76 (inactive)
18,S=c1n(CN2CCCCC2)nc(-c2ccccc2)n1-c1ccccc1,3.46 (active)
19,COc1ccc(C(=CCl)c2ccc(OC)c(Br)c2)cc1Br,-2.67 (inactive)
20,O=C(O)/C=C/c1ccc(F)c(Br)c1,-1.15 (inactive)
